“And” between values parts separate entries of the source, which are not always exact repeats. Equal entries are not always repeated. Results filed as inconclusive are left out. The source made the active and inactive calls. Unless noted, calls follow the shape of the dose curve; as a rule, active = well fitted curve in either direction with a large enough effect (not every such curve was filed as active); inconclusive = small, poorly fitted or top-dose-only effect, or another doubt; inactive = flat fitted curve, though single readings scatter.
Experiments:
[1] = AP1 Signaling Pathway (AID 357);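 also: ME-180 reporter cells stimulated with EGF at its EC50 level; % is scaled to controls: 0 for no effect and ±100 for the full control effect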
Procedure, shortened: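 Read-out was the 460nm/530nm emission ratio (excitation 405nm) after CCF4 loading for 2.5 hours at room temperature. Cells carried an AP-1-driven beta-lactamase reporter, were stimulated with EC50 EGF plus compound for 5 hours, and AC50 values came from titrations.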

[2] = Cell Viability - Jurkat (AID 426;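 active = dose-dependent loss of cell ATP signal giving a full or clear fitted curve, ranked by lower potency value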; also: potency is read from the fitted curve at half-maximal effect); conditions: qHTS
Procedure, shortened: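 qHTS, 1536-well; Jurkat E6-1, 5000 cells/well, complete medium; cpd 40 hr, 37 °C; CellTiter-Glo 20 min RT; luminescence. AC50 by Hill fit.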

[3] = Cell Viability - HepG2 (AID 433; calls by dose curve;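 also: potency is read from the fitted curve at half-maximal effect; potency for ATP loss meaning cytotoxicity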); conditions: qHTS
Procedure, shortened: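 Read-out is luciferase-based quantitation of cellular ATP as a measure of viable HepG2 cells after 40 h treatment at 37 °C. Signal decrease is scaled between DMSO-only and 100 uM tamoxifen controls, with AC50 fitted by the Hill equation.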

[4] = Cell Viability - MRC5 (AID 434; calls by dose curve;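 also: potency is read from the fitted curve at half-maximal effect; potency reflects cytotoxicity seen as loss of intracellular ATP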); conditions: MRC5 lung fibroblast viability, qHTS
Procedure, shortened: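 MRC5 normal human lung fibroblasts (1500/well) were treated with compounds for 40 hr at 37 °C in complete medium, and viable cells were measured as intracellular ATP by CellTiter-Glo luminescence. AC50 came from Hill fits, normalized to DMSO and 100 uM tamoxifen.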

[5] = Cell Viability - SK-N-SH (AID 435; calls by dose curve;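 also: potency is read from the fitted curve at half-maximal effect; compound exposure lasted 40 h at 37 °C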); conditions: SK-N-SH neuroblastoma cell viability qHTS
Procedure, shortened: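 Luminescent ATP signal served as the viability read-out after 40 hours of compound treatment of human neuroblastoma SK-N-SH cells. Concentration-response data, scaled between DMSO and 100 uM tamoxifen, gave AC50 values by standard Hill modeling.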

[6] = NFAT Signaling Pathway (AID 444);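 also: carbachol stimulus at about its EC50 of 1 µM final; % is scaled to controls: 0 for no effect and ±100 for the full control effect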
Procedure, shortened: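 Jurkat cells carrying an NFAT-driven β-lactamase reporter and co-transfected muscarinic M1 receptor were treated with compound plus carbachol (1 uM final, an EC50 level) for 5 h at 37 °C. CCF4 loading followed for 1 h at RT; 460/530 nm ratio gave %activity.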

[7] = Stat Signaling Pathway (AID 446); conditions: ME-180 SIE beta-lactamase reporter, IL-6 stimulated, 5 h;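 also: ME-180 cervical cancer cells given 40 pM IL-6 alongside compound; SIE-controlled beta-lactamase reporter measured as 460/530 nm FRET emission ratio; % is scaled to controls: 0 for no effect and ±100 for the full control effect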
Procedure, shortened: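 ME-180 cells carrying a SIE-driven beta-lactamase reporter are stimulated with 40 pM IL-6 for 5 h at 37C in the presence of compound. The 460/530 nm FRET substrate ratio is read after 2.5 h at RT. Data are normalised to 300 pM IL-6 and to 125 nM JAK inhibitor controls.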

[8] = molecular target: Glucocorticoid receptor (Homo sapiens) (UniProt P04150); assay: GR-GFP Redistribution (AID 450;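 active = compounds whose dose series gives a full or clear partial fitted curve of increased nuclear translocation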; also: potency is read from the fitted curve at half-maximal effect); conditions: U2OS GR-GFP nuclear translocation, laser cytometry, 2 h
Sequence of Glucocorticoid receptor (Homo sapiens) (P04150 whole entry, looked up, the tested form may be a part): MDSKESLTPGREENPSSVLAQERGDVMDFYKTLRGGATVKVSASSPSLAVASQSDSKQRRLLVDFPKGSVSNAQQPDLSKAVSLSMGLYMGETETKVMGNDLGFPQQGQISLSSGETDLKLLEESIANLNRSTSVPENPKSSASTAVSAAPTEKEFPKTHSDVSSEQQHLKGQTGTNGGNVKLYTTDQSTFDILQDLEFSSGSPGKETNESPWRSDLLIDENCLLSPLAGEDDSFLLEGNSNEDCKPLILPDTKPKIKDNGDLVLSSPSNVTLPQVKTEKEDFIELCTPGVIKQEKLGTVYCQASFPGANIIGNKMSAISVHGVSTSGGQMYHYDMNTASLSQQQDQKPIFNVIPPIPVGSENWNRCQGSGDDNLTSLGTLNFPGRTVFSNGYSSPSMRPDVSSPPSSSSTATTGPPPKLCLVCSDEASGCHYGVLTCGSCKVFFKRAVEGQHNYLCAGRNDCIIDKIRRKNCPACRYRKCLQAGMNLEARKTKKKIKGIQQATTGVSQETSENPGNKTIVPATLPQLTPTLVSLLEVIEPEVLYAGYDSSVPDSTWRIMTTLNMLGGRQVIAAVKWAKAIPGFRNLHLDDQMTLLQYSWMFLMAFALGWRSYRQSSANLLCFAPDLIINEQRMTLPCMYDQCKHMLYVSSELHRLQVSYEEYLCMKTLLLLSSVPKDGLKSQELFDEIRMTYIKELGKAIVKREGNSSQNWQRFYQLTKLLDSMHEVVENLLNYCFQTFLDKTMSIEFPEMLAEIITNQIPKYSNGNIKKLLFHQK

[9] = molecular target: Glucocorticoid receptor (Homo sapiens) (UniProt P04150); assay: GR-EFC Redistribution (AID 451; calls by dose curve; also: potency is read from the fitted curve at half-maximal effect); conditions: CHO-K1 GR-EFC translocation, beta-gal luminescence, 2 h
Procedure, shortened: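 CHO-K1 cells stably expressing nuclear-localized β-gal enzyme acceptor and GR fused C-terminally to the enzyme donor fragment; ligand-driven nuclear translocation restores β-gal by complementation. Compounds titrated up to 46 uM final, 2 h at 37 °C; luminescence read.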

[10] = molecular target: Mitogen-activated protein kinase 10 (Mus musculus) (UniProt Q61831); assay: JNK3 AlphaScreen Assay (AID 530);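 also: kinase came from lysate of stimulated human HepG2 cells; signal reports phosphorylation of biotinylated GST-cJun 1-79 at Ser73 with 10 µM ATP; % is scaled to controls: 0 for no effect and ±100 for the full control effect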
Procedure, shortened: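 Inhibitors reduce antibody binding to phosphorylated biotin-cJun, lowering AlphaScreen luminescence. Lysates from HepG2 cells pre-activated by IL-1beta plus TNF-alpha supplied JNK3; compounds were titrated.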

[11] = Cell Viability - N2a (AID 540; active = well fitted curve in the direction sought with a large enough effect; an effect the other way counts as inactive or inconclusive;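 also: plate controls were DMSO alone for no effect and tamoxifen control for full effect; nearly all actives have a fitted effect of over 45% in size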); conditions: N2a mouse neuroblastoma cell viability; activity change, negative = cytotoxicity: at 92.2 µM (top of the series)
Procedure, shortened: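 Luminescent ATP signal (CellTiter-Glo, 20 min at room temperature) served as the viability read-out after N2a cells were treated with compounds for 40 hours at 37 °C. Concentration-response data were fitted to the Hill equation for AC50.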

[12] = Cell Viability - HUV-EC-C (AID 542; active = well fitted curve in the direction sought with a large enough effect; an effect the other way counts as inactive or inconclusive; also: nearly all actives have a fitted effect of over 35% in size; also: potency is read from the fitted curve at half-maximal effect)
Procedure, shortened: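 qHTS cytotoxicity: HUV-EC-C, 1000 cells/well, 5 hr settle, compound 40 hr 37 °C, CellTiter-Glo, luminescence. AC50 via Hill equation.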

[13] = Cell Viability - H-4-II-E (AID 543; active = well fitted curve in the direction sought with a large enough effect; an effect the other way counts as inactive or inconclusive; also: nearly all actives have a fitted effect of over 35% in size; also: potency is read from the fitted curve at half-maximal effect)
Procedure, shortened: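 Luminescent ATP signal (CellTiter-Glo) served as the viability read-out, with cytotoxicity seen as a concentration-dependent ATP drop. Cells were treated for 40 hours in complete medium. AC50 values derive from Hill-equation modelling.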

[14] = Cell Viability - SH-SY5Y (AID 544; active = well fitted curve in the direction sought with a large enough effect; an effect the other way counts as inactive or inconclusive;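 also: 0% = DMSO alone and -100% = 100 µM tamoxifen; nearly all actives have a fitted effect of over 55% in size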); conditions: SH-SY5Y neuroblastoma cell viability; viability change, negative = cytotoxic: at 92.2 µM (top of the series)
Procedure, shortened: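 Luminescent ATP read-out (CellTiter-Glo) measures loss of viable SH-SY5Y neuroblastoma cells after 40 hr compound exposure at 37 °C. AC50 values derive from standard Hill modelling of qHTS concentration-response data.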

[15] = Cell Viability - Renal Proximal Tubule (AID 545; active = well fitted curve in the direction sought with a large enough effect; an effect the other way counts as inactive or inconclusive;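 also: 0% = DMSO only and -100% = 100 µM tamoxifen; nearly all actives have a fitted effect of over 40% in size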); conditions: renal proximal tubule cells viability, primary cells of rat origin; activity change, negative = cytotoxicity: at 91.7 µM (top of the series)
Procedure, shortened: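 Luminescent ATP signal (CellTiter-Glo) served as the viability read-out after 40 hr compound exposure of freshly isolated rat proximal tubule cells at 37 °C. Concentration-dependent ATP loss was fitted with the Hill equation to give AC50.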

[16] = Cell Viability - Mesenchymal (AID 546; active = well fitted curve in the direction sought with a large enough effect; an effect the other way counts as inactive or inconclusive;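 also: cells exposed to compound for 40 hours before reading; 0% = DMSO only and -100% = 100 µM tamoxifen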); conditions: mesenchymal cells viability, qHTS; activity change, negative = cytotoxicity: at 91.7 µM (top of the series)
Procedure, shortened: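 Normal human renal glomerulus-derived kidney mesenchymal cells, 1000 per well in complete medium, were treated with compounds for 40 hr at 37 °C. Viability was read as intracellular ATP by CellTiter-Glo luminescence; AC50 values came from Hill-equation fits of qHTS concentration-response data.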

[17] = Cell Viability - BJ (AID 421; calls by dose curve;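 also: potency is read from the fitted curve at half-maximal effect; cells exposed to compound for 40 hours at 37 °C before readout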); conditions: BJ fibroblast viability, qHTS
Procedure, shortened: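 Normal human BJ foreskin fibroblasts, 1500/well in complete medium, treated 40 hr at 37 °C. Cellular ATP by CellTiter-Glo luminescence; normalized to DMSO and 100 uM tamoxifen, AC50 from Hill fit.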

[18] = molecular target: Cytochrome P450 1A2 (Homo sapiens) (UniProt P05177); assay: p450-cyp1a2 (AID 410; calls by dose curve; also: potency is read from the fitted curve at half-maximal effect)
Sequence of Cytochrome P450 1A2 (Homo sapiens) (P05177 whole entry, looked up): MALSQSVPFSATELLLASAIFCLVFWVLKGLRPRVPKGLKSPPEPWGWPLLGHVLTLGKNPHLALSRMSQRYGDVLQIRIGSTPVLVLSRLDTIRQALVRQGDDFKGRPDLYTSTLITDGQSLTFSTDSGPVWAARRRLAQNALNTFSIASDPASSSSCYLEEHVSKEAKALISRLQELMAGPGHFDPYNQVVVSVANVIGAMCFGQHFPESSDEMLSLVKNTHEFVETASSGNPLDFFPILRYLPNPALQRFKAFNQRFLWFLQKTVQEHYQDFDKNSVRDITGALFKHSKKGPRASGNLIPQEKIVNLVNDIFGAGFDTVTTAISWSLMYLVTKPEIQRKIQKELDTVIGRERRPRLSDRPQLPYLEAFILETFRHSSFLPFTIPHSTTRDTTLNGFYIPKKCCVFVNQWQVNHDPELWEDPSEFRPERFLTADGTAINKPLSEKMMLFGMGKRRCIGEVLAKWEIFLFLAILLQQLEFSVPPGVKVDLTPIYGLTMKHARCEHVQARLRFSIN
Procedure, shortened: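 Luminescent readout of luciferin formed from Luciferin-ME by human CYP1A2; data normalized against complete inhibition by 57 uM furafylline. Enzyme 20nM, substrate 100uM at Km, 100mM KPO4 buffer, 60 min reaction at room temperature.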

[19] = Cell Viability - Hek293 (AID 427;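 active = compounds whose dose-response curve shows a full or clear partial loss of cell viability, called from curve shape rather than a numeric limit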;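 also: potency is read from the fitted curve at half-maximal effect; cells exposed to compound for 40 hours at 37 °C before reading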); conditions: qHTS
Procedure, shortened: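 HEK293 cells in complete medium were exposed to compound for 40 hr at 37 °C, then cellular ATP was read by CellTiter-Glo luminescence. Data were normalized to DMSO (basal) and 100 uM tamoxifen (100% inhibition), and AC50 came from Hill fits.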

CC/C(=C(\c1ccccc1)c1ccc(OCCN(C)C)cc1)c1ccccc1
inactive: outcome [1] | outcome [6] | activity, negative = inhibition ([7]; at 17.2 µM (top of the series)) 14.2% | activity, negative = inhibition ([7]; at 38 µM (top of the series)) 2.62% | Potency [8] > 46 µM and > 20.6 µM | Potency [9] > 46 µM and > 20.6 µM | outcome [10]
active: Potency [2] 31.5 µM | Potency [3] 46.2 µM | Potency [4] 60.3 µM | Potency [5] 49.1 µM | activity change, negative = cytotoxicity [11] -117% | Potency [12] 50.1 µM | Potency [13] 50.1 µM | viability change, negative = cytotoxic [14] -99.3% | activity change, negative = cytotoxicity [15] -109% | activity change, negative = cytotoxicity [16] -91.4%

O=C(O)c1cc(O)c2c(c1)C(=O)c1cccc(O)c1C2=O
inactive: outcome [1] | Potency [17] > 92 µM | Potency [4] > 92 µM | outcome [6] | activity, negative = inhibition ([7]; at 17.2 µM (top of the series)) 11.9% | Potency [8] > 20.6 µM | outcome [10] | Potency [12] | Potency [13] | Potency [14] | Potency [15]

CCN(CC)C(=O)c1ccc(O)c(OC)c1
active: Potency [18] 12.6 µM
inactive: outcome [1] | outcome [6] | activity, negative = inhibition ([7]; at 17.2 µM (top of the series)) 4.07% and -1.09% | activity, negative = inhibition ([7]; at 38 µM (top of the series)) -11.7% | Potency [8] > 46 µM and > 20.6 µM | Potency [9] > 46 µM and > 20.6 µM | outcome [10]

CCCNC(=O)NS(=O)(=O)c1ccc(Cl)cc1
inactive: outcome [1] | Potency [18] | Potency [17] > 92 µM | Potency [2] > 92 µM | Potency [19] > 92 µM | Potency [3] > 92 µM | Potency [4] > 92 µM | Potency [5] > 92 µM | outcome [6] | activity, negative = inhibition ([7]; at 17.2 µM (top of the series)) -8.89% and -0.985% | activity, negative = inhibition ([7]; at 38 µM (top of the series)) -1.14% | Potency [8] > 46 µM and > 20.6 µM | Potency [9] > 46 µM and > 20.6 µM | outcome [10] | Potency [11] | Potency [12] | Potency [13] | Potency [14] | Potency [15] | Potency [16]

O=c1c(-c2ccc(O)cc2)coc2cc(O)ccc12
inactive: outcome [1] | Potency [17] > 92 µM | Potency [2] > 92 µM | Potency [19] > 92 µM | Potency [3] > 92 µM | Potency [4] > 92 µM | Potency [5] > 92 µM | outcome [6] | activity, negative = inhibition ([7]; at 38 µM (top of the series)) -22% | Potency [8] > 46 µM | Potency [9] > 46 µM | outcome [10] | Potency [11] | Potency [12] | Potency [14] | Potency [15] | Potency [16]
active: Potency [18] 15.8 µM

Clc1ccc(Cn2c(CN3CCCC3)nc3ccccc32)cc1
active: Potency [18] 10 µM and 3.98 µM
inactive: outcome [1] | outcome [6] | activity, negative = inhibition ([7]; at 17.2 µM (top of the series)) -8.1% and 3.26% | activity, negative = inhibition ([7]; at 38 µM (top of the series)) 0.465% | Potency [8] > 46 µM and > 20.6 µM | Potency [9] > 46 µM and > 20.6 µM | outcome [10]

CC(=O)c1ccc(S(=O)(=O)NC(=O)NC2CCCCC2)cc1
inactive: outcome [1] | Potency [18] | Potency [17] > 92 µM | Potency [2] > 92 µM | Potency [19] > 92 µM | Potency [3] > 92 µM | Potency [4] > 92 µM | Potency [5] > 92 µM | outcome [6] | activity, negative = inhibition ([7]; at 17.2 µM (top of the series)) -1.46% | activity, negative = inhibition ([7]; at 38 µM (top of the series)) -26.2% | Potency [8] > 46 µM and > 20.6 µM | Potency [9] > 46 µM and > 20.6 µM | outcome [10] | Potency [11] | Potency [12] | Potency [13] | Potency [14] | Potency [15] | Potency [16]

Reference: PubChem BioAssay (NCATS)
